PubChem BioAssay (EPA / NIEHS)
Results filed as inconclusive are left out. The source made the active and inactive calls. How the source made its calls: active means hit-call score of the fitted dose curve at least 0.9, where 1 is the maximum; inconclusive means response in the unintended direction; inactive means score below 0.9.

Read-out: xenobiotic metabolism (CYP1A1), CYP1A1 (gene 1543)
Test: CLD_CYP1A1_6hr: CellzDirect (CLD) Gene Expression Assay for xenobiotic metabolism (CYP1A1) at 6 hours (AID 2283661);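 on AC50: potency for transcript induction above DMSO vehicle baseline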
Experimental: CLD_6hr is a cell-based, multiplexed-readout assay that uses hepatocyte, a human liver primary cell, with measurements taken at 6 hours after chemical dosing in a 96-well plate.CLD_CYP1A1_6hr is one of 16 assay component(s) measured or calculated from the CLD_6hr assay. It is designed to make measurements of mRNA induction, a form of inducible reporter, as detected with chemiluminescence signals by Quantitative Nuclease Protection Assay (qNPA) technology.Data from the assay component CLD_CYP1A1_6hr was analyzed at the endpoint, CLD_CYP1A1_6hr, in the positive analysis fitting direction relative to DMSO as the negative control and baseline of activity. Using a type of inducible reporter, gain-of-signal activity can be used to understand changes in the reporter gene as they relate to the gene CYP1A1. Furthermore, this assay endpoint can be referred to as a primary readout. To generalize the intended target to other relatable targets, this assay endpoint is annotated to the cyp intended target family, where subfamily is xenobiotic metabolism.
Human hepatocyte cultures were treated daily for two consecutive days with fresh dosing solutions containing appropriate concentrations of the 320 ToxCast chemicals (chemical identities were blinded to CellzDirect and other ToxCast collaborators), vehicle control (0.2% DMSO), and positive control inducers as summarized in Table 1. Due to the large number of treatment groups and chemicals examined, the ToxCast chemicals were divided into two groups (spanning two independent cultures of hepatocytes from separate donor preparations (Hu778: ToxCast plates 1 and 2; Hu776: ToxCast plates 3 and 4). Each preparation of human hepatocyte cultures was treated with respective vehicle control, medium only control, set of six positive controls/reference chemicals for the five hepatic receptor pathways, and a subset of eight of the ToxCast chemicals (indoxacarb, pyrithiobac-sodium, norflurazon, cyhalofop-butyl, methomyl, thiram, acetochlor, and propiconazole). These replicate data, coupled with internal replicates designed within the blinded ToxCast chemical library, provided additional data to evaluate interindividual differences between hepatocyte preparations and their potential impact on chemical profiles.Cell morphology and integrity were evaluated using phase-contrast microscopy as an indicator of hepatocyte cell health (Tyson & Green, 1987). Cultures for each treatment group (i.e., media, vehicle [0.2% DMSO], positive control inducers [multiple concentrations], and the ToxCast chemicals [multiple concentrations]) were observed and cell morphology was assessed relative to vehicle control cultures at each harvest time point (0, 6, 24, or 48 h). […] Images were evaluated at the conclusion of the study to assess changes in cell integrity and account for the effects of chemical exposure on uncharacteristic changes in concentration-dependent gene expression profiles. The results from these determinations of apparent cytotoxicity were annotated (yes/no) alongside the corresponding qNPA data for reference.At the conclusion of each treatment period, hepatocyte cultures (96-well) were washed with 1 volume of HBSS, lysed by addition of 25 ul ArrayPlate lysis buffer (HTG, Tucson, AZ), and 70 ul/well of Denaturation Oil, denatured by incubation at 95C for 10 min, and frozen at approximately -70C until analysis by nuclease protection assay (qNPA) (Roberts et al., 2007). For qNPA analysis, cell lysates were thawed at 50C for approximately 30 min, qNPA probes were added, and samples were incubated at 95C for 10 min to begin the detection process by denaturing the target RNA, dissociating the duplexes and secondary structure hybridization. At the conclusion of the hybridization period, S1 nuclease reagent was added to each sample to digest all nonprotected nucleotides at 50C for 60-90 min. […]

Row | SMILES | AC50 | outcome
1 | c1ccc2[nH]c(-c3cscn3)nc2c1 | 3150 nM (active) | –
2 | CCCCOCCOCCOCc1cc2c(cc1CCC)OCO2 | 4170 nM (active) | –
3 | N#CSCSc1nc2ccccc2s1 | – | inactive
4 | CCCOC(=O)NCCCN(C)C | – | inactive
5 | CC1(C)C(C=C(Cl)Cl)C1C(=O)OCc1cccc(Oc2ccccc2)c1 (stereo not given) | – | inactive
6 | COC(=O)CSc1cc(N=c2sc(=O)n3n2CCCC3)c(F)cc1Cl | 2660 nM (active) | –
7 | C=CCOC(Cn1ccnc1)c1ccc(Cl)cc1Cl (stereo not given) | 86.1 nM (active) | –
8 | CCN(Cc1c(F)cccc1Cl)c1c([N+](=O)[O-])cc(C(F)(F)F)cc1[N+](=O)[O-] | 1900 nM (active) | –
9 | CCCCCOC(=O)COc1cc(N2C(=O)C3=C(CCCC3)C2=O)c(F)cc1Cl | 20000 nM (active) | –
10 | COC(=O)c1c(Cl)nn(C)c1S(=O)(=O)NC(=O)Nc1nc(OC)cc(OC)n1 | 696 nM (active) | –
11 | CCCN(CCC)c1c([N+](=O)[O-])cc(C(F)(F)F)c(N)c1[N+](=O)[O-] | 3000 nM (active) | –
12 | CCN(CC)C(=O)c1cccc(C)c1 | – | inactive
13 | COC(=O)c1ccc(I)cc1S(=O)(=O)NC(=O)Nc1nc(C)nc(OC)n1 | – | inactive
14 | COc1nc(C)nc(NC(=O)NS(=O)(=O)c2ccccc2OCCCl)n1 | – | inactive
15 | CCOC(=O)[C@H](C)Oc1ccc(Oc2nc3ccc(Cl)cc3o2)cc1 | 3970 nM (active) | –
16 | CC(C)(C)[C@@H](O)[C@@H](Cc1ccc(Cl)cc1)n1cncn1 | 1900 nM (active) | –
17 | CC(C)(c1ccc(O)cc1)c1ccc(O)cc1 | 7.19 nM (active) | –
18 | CCCN(CCC)C(=O)SCC | – | inactive
19 | CSC(=O)c1cccc2nnsc12 | 20000 nM (active) | –
20 | c1ccc(Nc2ccccc2)cc1 | 3970 nM (active) | –

Row | SMILES | AC50 | outcome
21 | CCCCCCC(C)OC(=O)COc1nc(F)c(Cl)c(N)c1Cl (stereo not given) | – | inactive
22 | CCCCOC(=O)C(C)Oc1ccc(Oc2ccc(C(F)(F)F)cn2)cc1 (stereo not given) | – | inactive
23 | CCOC(=O)NCCOc1ccc(Oc2ccccc2)cc1 | – | inactive
24 | CCCCOC(=O)[C@@H](C)Oc1ccc(Oc2ccc(C(F)(F)F)cn2)cc1 | 20000 nM (active) | –
25 | COC(=O)c1ccc(CNS(C)(=O)=O)cc1S(=O)(=O)NC(=O)Nc1nc(OC)cc(OC)n1 | – | inactive
26 | COC(=O)c1ccccc1C(=O)O | – | inactive
27 | CCNc1nc(N)nc(Cl)n1 | – | inactive
28 | CN(C)C(=O)Nc1ccc(Cl)c(Cl)c1 | 3970 nM (active) | –
29 | CCOC(=O)C(C)Oc1ccc(Oc2nc3ccc(Cl)cc3o2)cc1 (stereo not given) | – | inactive
30 | CCOC(=O)COc1cc(-n2ncc(C(F)(F)F)c(C)c2=O)c(F)cc1Cl | – | inactive
31 | O=C(O)C1(C(=O)Nc2ccc(Cl)cc2Cl)CC1 | – | inactive
32 | O=C(Nc1ccc([N+](=O)[O-])cc1Cl)c1cc(Cl)ccc1O | 218 nM (active) | –
33 | COc1c(Cl)ccc(Cl)c1C(=O)O | – | inactive
34 | CCSC(=O)N(CC(C)C)CC(C)C | – | inactive
35 | COC(=O)c1ccccc1S(=O)(=O)NC(=O)Nc1nc(OC(F)F)cc(OC(F)F)n1 | – | inactive
36 | COC(=O)c1cccc(C)c1S(=O)(=O)NC(=O)Nc1nc(OCC(F)(F)F)nc(N(C)C)n1 | 5200 nM (active) | –
37 | S=C(S)NCCNC(=S)S.[Mn+2].[S-]C([S-])=NCCN=C([S-])[S-].[Zn+2] | 1450 nM (active) | –
38 | CCC(C)OC(=O)N1CCCCC1CCO (stereo not given) | – | inactive
39 | CCCCC(CC)COC(=O)c1ccccc1C(=O)O (stereo not given) | 63.7 nM (active) | –
40 | Oc1ccc(C(c2ccc(O)cc2)C(Cl)(Cl)Cl)cc1 | 52.2 nM (active) | –
